Assay [1] in a line: Caspase-3/7 induction in CHO-K1 cells by small molecules, qHTS cell viability counter screen (AID 1346979). Note: nearly all actives have a fitted effect of over 35% in size. Note: potency is the fitted concentration of half-maximal effect. Summed up: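 Seeding: 1,500 CHO-K1 cells/well. Rest: 5hr, 37C. Treatment: compounds in DMSO, 16hr. Read: CellTiter-Fluor, 1hr, fluorescence.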
A general note: qHTS replaces the single test concentration by a dilution series.

Assay [2] is described as follows: Caspase-3/7 induction in CHO-K1 cells by small molecules, qHTS assay (AID 1346980). Note: nearly all actives have a fitted effect of over 15% in size. Note: potency is the fitted concentration of half-maximal effect. The method, boiled down:
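Wild-type cells were seeded at 1,500 per well and settled 5 hr at 37 C, 5% CO2, then exposed to DMSO-dissolved compounds for 17 hr. Caspase-Glo 3/7 reagent was added, and luminescence was read after 30min at room temperature.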

The nature of assay [3]: Caspase-3/7 induction in HepG2 cells by small molecules, qHTS cell viability counter screen (AID 1346981). Note: nearly all actives have a fitted effect of over 30% in size. Note: potency is the fitted concentration of half-maximal effect. The method, boiled down: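 CellTiter-Fluor fluorescence measured viability in the same wells used for Caspase-Glo 3/7. HepG2 (wild type) at 2,000 cells/well were pre-incubated 5 hr, dosed, and given reagent at 16 hr, with 1 hr further at 37C.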
Assay [4] deals with Nuclear receptor subfamily 1 group I member 2 (Homo sapiens) (UniProt O75469). The assay is described as follows: Human pregnane X receptor (PXR) small molecule agonists, qHTS assay (AID 1346982). Note: nearly all actives have a fitted effect of over 35% in size. Note: potency is the fitted concentration of half-maximal effect. The method, boiled down:
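Agonist mode: luminescence from ONE-Glo after 24 h compound exposure at 37C in HepG2 cells carrying hPXR-responsive CYP3A4 luciferase, plated in charcoal-stripped serum medium 5 h beforehand.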

Assay [5] concerns the target Cytochrome P450 2D6 (Homo sapiens) (UniProt P10635). The assay is described as follows: Cytochrome P450 Family 2 Subfamily D Member 6 (CYP2D6) small molecule antagonists: luciferase reporter qHTS assay (AID 1671196). Note: nearly all actives have a fitted effect of over 50% in size. Note: potency is the fitted concentration of half-maximal effect. The method, boiled down:
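CYP2D6 activity was followed as luminescence from its luciferin product after a 1 h NADPH-driven reaction at room temperature. Enzyme-substrate mix and compound were pre-incubated for 10 min, and the signal was read 20 min after adding detection reagent.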
For orientation: Reporter assays use an easily measured gene product as a stand-in for the process of interest.

The target in assay [6] is Cytochrome P450 2C19 (Homo sapiens) (UniProt P33261). Put plainly: Cytochrome P450 Family 2 Subfamily C Member 19 (CYP2C19) small molecule antagonists: luciferase reporter qHTS assay (AID 1671197). Note: nearly all actives have a fitted effect of over 65% in size. Note: potency is the fitted concentration of half-maximal effect. The method, boiled down: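 P450-Glo CYP2C19 system: enzyme-substrate mix with compound 10 min at room temperature, then NADPH regeneration solution, 1 h at 37C. Proluciferin-to-luciferin conversion detected by luminescence after 20 min with detection reagent; ketoconazole as positive control.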
Sequence of Cytochrome P450 2C19 (Homo sapiens) (P33261 whole entry, looked up): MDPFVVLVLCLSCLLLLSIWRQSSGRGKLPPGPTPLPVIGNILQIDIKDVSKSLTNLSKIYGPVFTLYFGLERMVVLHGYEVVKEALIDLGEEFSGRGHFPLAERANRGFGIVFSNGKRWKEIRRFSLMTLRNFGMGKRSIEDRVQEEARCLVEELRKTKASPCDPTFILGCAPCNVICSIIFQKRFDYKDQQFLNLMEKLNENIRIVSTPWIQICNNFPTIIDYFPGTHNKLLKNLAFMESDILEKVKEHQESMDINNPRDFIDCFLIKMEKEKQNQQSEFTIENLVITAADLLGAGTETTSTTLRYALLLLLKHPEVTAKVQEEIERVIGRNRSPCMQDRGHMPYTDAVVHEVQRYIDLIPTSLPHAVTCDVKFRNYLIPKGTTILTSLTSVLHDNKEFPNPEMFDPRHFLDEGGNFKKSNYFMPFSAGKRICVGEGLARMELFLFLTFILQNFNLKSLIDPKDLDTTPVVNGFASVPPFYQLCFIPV

The target in assay [7] is Cytochrome P450 2C9 (Homo sapiens) (UniProt P11712). The assay is described as follows: Cytochrome P450 Family 2 Subfamily C Member 9 (CYP2C9) small molecule antagonists: luciferase reporter qHTS assay (AID 1671198). Note: nearly all actives have a fitted effect of over 50% in size. Note: potency is the fitted concentration of half-maximal effect. The method, boiled down:
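CYP2C9 activity was measured with a P450-Glo proluciferin substrate. Enzyme–substrate mix was held with compound for 10 min at room temperature, then NADPH regeneration solution was added for 1 h at 37C. Luciferin product was read as luminescence.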

Assay [8] addresses Nuclear receptor subfamily 1 group I member 2 (Rattus norvegicus) (UniProt Q9R1A7). Put plainly: Rat pregnane X receptor (rPXR) activation by small molecules, qHTS assay (AID 1346983). Note: nearly all actives have a fitted effect of over 20% in size. To be noted: rPXR luciferase reporter cells, One-Glo luminescence, 24 h; stronger effect = higher value. Summed up: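 Cell-based rPXR luciferase reporter assay, 2,000 cells per well, rested 5hr at 37 C before compound addition in DMSO, then 24 hr at 37 C. One-Glo reagent was added and luminescence read after 30 min at room temperature.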

For assay [9], the target named is Nuclear receptor subfamily 1 group I member 2 (Homo sapiens) (UniProt O75469). Put plainly: CYP3A4 induction through human pregnane X receptor (PXR) by small molecules, qHTS assay (AID 1346984). Note: nearly all actives have a fitted effect of over 40% in size. The method, boiled down: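 Read-out is luminescence after One-Glo addition, following a 3 hr, 37C incubation with Luciferin-IPA CYP3A4 substrate (3uM final). Before that, compounds were on DPX-2 cells (HepG2 co-transfected with PXR element plus CYP3A4-promoter luciferase) for 24 hr at 37C.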
Sequence of Nuclear receptor subfamily 1 group I member 2 (Homo sapiens) (O75469 whole entry, looked up): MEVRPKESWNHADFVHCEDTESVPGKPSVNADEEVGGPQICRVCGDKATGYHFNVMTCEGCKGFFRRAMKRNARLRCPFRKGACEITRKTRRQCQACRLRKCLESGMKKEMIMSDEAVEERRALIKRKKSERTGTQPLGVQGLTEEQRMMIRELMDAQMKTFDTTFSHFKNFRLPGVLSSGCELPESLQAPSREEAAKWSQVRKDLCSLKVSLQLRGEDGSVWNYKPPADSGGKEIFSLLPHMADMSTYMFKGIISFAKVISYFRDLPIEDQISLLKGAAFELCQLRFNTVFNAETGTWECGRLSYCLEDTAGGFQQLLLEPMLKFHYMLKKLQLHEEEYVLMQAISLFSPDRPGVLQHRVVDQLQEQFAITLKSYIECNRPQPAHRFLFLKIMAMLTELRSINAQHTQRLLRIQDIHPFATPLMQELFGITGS

Assay [10] shares this target. Put plainly: Human pregnane X receptor (PXR) activation by small molecules, qHTS assay (AID 1346985). Note: nearly all actives have a fitted effect of over 40% in size. Summed up: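 DPX-2 cells (HepG2 co-transfected with a PXR response element and a CYP3A4-promoter luciferase construct) were seeded at 2,000 per well, rested 5 hr at 37C, then exposed to DMSO-dissolved compounds for 24 hr. Activation was read as luciferase luminescence.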

The structures appear in SMILES notation. “And” between values parts separate entries of the source, which are not always exact repeats. Equal entries are not always repeated. Inconclusive results are not listed. Some structures have more than one record in an assay (separate samples or runs), and their calls can disagree. The source made the active and inactive calls. Calls come from the whole dose curve; as a rule, active = well fitted curve in the direction sought with a large enough effect in the repeat runs; inconclusive = weak or mixed curves; inactive = no such curve, though single readings can be large; an effect the other way counts as inactive or inconclusive.
% is set by controls: 0 for no effect and ±100 for the full control effect.

Sequence of Nuclear receptor subfamily 1 group I member 2 (Rattus norvegicus) (Q9R1A7 whole entry, looked up): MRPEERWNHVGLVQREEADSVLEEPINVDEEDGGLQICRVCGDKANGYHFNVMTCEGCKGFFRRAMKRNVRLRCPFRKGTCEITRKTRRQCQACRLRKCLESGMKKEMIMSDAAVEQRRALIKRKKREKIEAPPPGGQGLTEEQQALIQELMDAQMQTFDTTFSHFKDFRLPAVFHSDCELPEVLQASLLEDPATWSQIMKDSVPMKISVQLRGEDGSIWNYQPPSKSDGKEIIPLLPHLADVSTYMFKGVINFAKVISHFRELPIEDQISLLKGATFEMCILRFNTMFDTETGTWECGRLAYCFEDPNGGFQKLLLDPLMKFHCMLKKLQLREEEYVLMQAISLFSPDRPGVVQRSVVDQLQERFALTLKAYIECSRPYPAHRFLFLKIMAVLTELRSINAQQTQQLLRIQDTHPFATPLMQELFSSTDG
Sequence of Cytochrome P450 2C9 (Homo sapiens) (P11712 whole entry, looked up): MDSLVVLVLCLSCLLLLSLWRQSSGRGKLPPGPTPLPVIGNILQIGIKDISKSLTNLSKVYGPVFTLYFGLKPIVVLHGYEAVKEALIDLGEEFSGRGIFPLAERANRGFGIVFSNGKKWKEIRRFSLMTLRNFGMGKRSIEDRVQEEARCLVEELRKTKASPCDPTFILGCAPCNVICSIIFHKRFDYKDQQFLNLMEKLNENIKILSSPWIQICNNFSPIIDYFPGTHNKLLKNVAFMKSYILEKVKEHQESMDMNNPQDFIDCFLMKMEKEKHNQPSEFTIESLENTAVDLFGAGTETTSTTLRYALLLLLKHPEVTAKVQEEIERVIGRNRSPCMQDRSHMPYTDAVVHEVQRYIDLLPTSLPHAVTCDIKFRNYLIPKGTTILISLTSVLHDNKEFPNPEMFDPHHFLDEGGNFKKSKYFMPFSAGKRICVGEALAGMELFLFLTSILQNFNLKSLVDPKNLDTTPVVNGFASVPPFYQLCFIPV
Sequence of Cytochrome P450 2D6 (Homo sapiens) (P10635 whole entry, looked up): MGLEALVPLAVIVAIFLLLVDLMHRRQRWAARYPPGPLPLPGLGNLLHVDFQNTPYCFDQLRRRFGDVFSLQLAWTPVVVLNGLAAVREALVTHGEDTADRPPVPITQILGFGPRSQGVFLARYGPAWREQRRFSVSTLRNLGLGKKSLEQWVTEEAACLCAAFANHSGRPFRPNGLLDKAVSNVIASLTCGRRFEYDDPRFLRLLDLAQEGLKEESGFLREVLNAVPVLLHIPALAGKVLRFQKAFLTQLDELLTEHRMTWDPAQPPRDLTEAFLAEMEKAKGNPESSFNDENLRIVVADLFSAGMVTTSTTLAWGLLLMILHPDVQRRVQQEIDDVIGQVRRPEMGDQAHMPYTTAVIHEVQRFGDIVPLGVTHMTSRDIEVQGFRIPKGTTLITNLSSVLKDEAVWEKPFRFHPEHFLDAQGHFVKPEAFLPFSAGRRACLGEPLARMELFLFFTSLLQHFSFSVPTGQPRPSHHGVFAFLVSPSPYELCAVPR

With `Cc1cc(C2(c3cc(C)c(O)cc3C)OS(=O)(=O)c3ccccc32)c(C)cc1O`, the Potency in [1] was 30.6 µM (active) and 13.7 µM (active); in assay [3] it was 30.6 µM (active) and 19.3 µM (active); in [4], 61.1 µM (active) and inactive; in assay [5] it was 39.9 µM (active); in assay [6] it was 7.97 µM (active) and 17.8 µM (active); in assay [7], 5.03 µM (active) and 7.96 µM (active). For the same compound, the Potency result in assay [2] is “inactive”.
With `CC1=C(C=O)C(C)(C)CC=C1`, the Potency entry in assay [1], in assay [2], in assay [3], in assay [4], in assay [5] and in assay [7] was “inactive” each time.
Take `CC[C@@H](N)CO`: the Potency entry in [1], in [2], in assay [3], in [4], in [5] and in [6] was “inactive” in each case. The Potency result in assay [7] was “inactive”.
As for `CC(=O)CC(=O)Nc1ccc2[nH]c(=O)[nH]c2c1`, the Potency result in assay [1], in [2], in assay [4], in assay [5] and in assay [6] was “inactive” in each case.
With `C=CS(=O)(=O)O`, the Potency entry in assay [1], in assay [2], in assay [3], in assay [4], in assay [6] and in assay [7] was “inactive” throughout.
Turning to `Cc1cccc([N+](=O)[O-])c1C(=O)O`, the Potency entry in assay [1], in [2], in assay [3], in assay [4], in assay [6] and in [7] was “inactive” in each case. The Potency in [5] was 63.4 µM (active).
As for `CCCN[C@H]1CCc2nc(N)sc2C1`, the Potency result in assay [1], in [2] and in assay [3] was “inactive” throughout. Moreover, the max activation in assay [8] was -1.97% (inactive).
For `c1ccc2c(c1)-c1cccc3c1c-2cc1ccccc13`, the Potency was 47.4 µM (active) in assay [1]; 29.9 µM (active) and 21.7 µM (active) in assay [4]; 27.6 µM (active) and inactive in [5]. In addition, the Potency result in assay [2], in assay [3] and in [7] was “inactive” in each case.
Regarding `C#CC(C)(CC)OC(=O)c1ccccc1C(=O)O` (stereo not given), the Potency entry in assay [1], in [2], in assay [3], in assay [4], in [5] and in assay [6] was “inactive” throughout. Moreover, in assay [7], the Potency entry is “inactive”.
Regarding `CC[C@H]1CN2CCc3cc(OC)c(OC)cc3[C@@H]2C[C@@H]1C[C@H]1NCCc2cc(OC)c(OC)cc21`, the Potency is 27.4 nM (active) and 13.3 nM (active) in [1]; 30.7 µM (active) and inactive in [2]; 19.4 nM (active) and 8.4 nM (active) in [4]; 40.1 µM (active) in assay [5]. The max activation in assay [8] was -15.9% (inactive). The Potency result in assay [9], in assay [10] and in assay [7] was “inactive” in each case.
For `CCOc1ccccc1C(N)=O`, the Potency entry in assay [1], in assay [2], in [4], in assay [9], in [10] and in assay [5] was “inactive” throughout. In addition, the Potency result in assay [7] is “inactive”. In addition, the max activation in assay [8] is -0.87% (inactive). Further, in assay [6], the Potency was 20 µM (active) and inactive.
Turning to `Cc1cc(OCCOCC[N+](C)(C)Cc2ccccc2)ccc1C(C)(C)CC(C)(C)C`, the Potency in assay [1] was 43 µM (active); in [3], 54.2 µM (active); in assay [5] it was 17.7 µM (active) and 13.8 µM (active); in assay [6] it was 39.7 µM (active); in assay [7], 62.9 µM (active). In addition, the Potency result in assay [2] and in assay [4] was “inactive” in each case.
As to `COC(=O)c1cccc(C(=O)OC)c1`, the Potency entry in assay [1], in assay [2], in assay [3], in assay [4], in assay [5] and in [6] was “inactive” in each case. Further, in assay [7], the Potency entry is “inactive”.
Consider `COc1ccc(COC(C)=O)cc1`, for which the Potency result in [1], in assay [2], in assay [3], in [4], in assay [5] and in [7] was “inactive” each time. For the same compound, the Potency in assay [6] was 45.6 µM (active) and inactive.
As to `Cc1occc(=O)c1OC(=O)C(C)C`, the Potency entry in assay [1], in [2], in [3], in [4], in assay [5] and in assay [6] was “inactive” each time. The Potency entry in assay [7] is “inactive”.
As for `O=C(O[C@@H]1Cc2c(O)cc(O)cc2O[C@@H]1c1cc(O)c(O)c(O)c1)c1cc(O)c(O)c(O)c1`, the Potency in assay [1] is 30.7 µM (active) and 52.5 µM (active); in assay [3] it was 54.6 µM (active) and 29.5 µM (active); in assay [6], 50.4 µM (active) and inactive; in assay [7] it was 40 µM (active) and 27.2 µM (active). For the same compound, the Potency entry in assay [2] and in assay [4] was “inactive” each time.
For the compound `CN(C)c1ccc(C(=C2C=CC(=[N+](C)C)C=C2)c2ccccc2)cc1`, the Potency is 596 nM (active) [middle of 4 runs] in assay [1]; 5.96 µM (active) and 3.35 µM (active) in [2]; 1.72 µM (active) and 2.11 µM (active) and 1.33 µM (active) in assay [4]; 7.97 µM (active) and 13.8 µM (active) and 15.5 µM (active) in assay [5]. Also, the max activation in assay [8] was 11.8% (inactive). Further, in assay [10], the Potency entry was “inactive”.
Consider `OCCN1CCNCC1`, for which the Potency entry in [1], in [2], in assay [3], in assay [4], in [5] and in assay [6] was “inactive” throughout. Further, the Potency result in assay [7] was “inactive”.
`Oc1c(Cl)cc(Cl)cc1Sc1cc(Cl)cc(Cl)c1O`: the Potency in [1] was 15.4 µM (active) and 62.1 µM (active) and 17.2 µM (active); in assay [3], 15.4 µM (active); in [6], 71.2 µM (active) and 79.6 µM (active) and inactive. In addition, the Potency entry in assay [2] and in assay [5] was “inactive” each time.
Take `Nc1ccc2cc3ccccc3cc2c1`: the Potency entry in [1], in assay [2] and in assay [3] was “inactive” each time. Besides, the Potency in assay [4] was 27.8 µM (active) and 21.7 µM (active); in assay [6], 72.3 µM (active) and 35.6 µM (active); in assay [7], 32.3 µM (active) and 31.7 µM (active).

The values are drawn from PubChem BioAssay (Tox21).
